# Experimental data from PubChem BioAssay (Tox21).
# Inconclusive results are not listed. The source made the active and inactive calls. The call rests on the fitted dose curve; in most records, active means well fitted activation curve with a large enough effect in the repeat runs; inconclusive means weak or mixed curves; inactive means flat fitted curve, though single readings scatter.
# Experiment: A CellTox Green Cytotoxicity Assay to monitor cytotoxicity in HepG2 cells - 40 hour (AID 1224879); further: nearly all actives have a fitted effect of over 40% in size
# Conditions: CellTox Green fluorescence; series mostly up to 76.8 µM; cytotoxicity increase: at the top concentration
# Excerpt: National Center for Advancing Translational Sciences [NCATS]
# NIH Chemical Genomics Center [NCGC]
# U.S. Environmental Protection Agency [EPA]
# National Institutes of Environmental Health Sciences [NIEHS]
# National Toxicology Program [NTP]
# Cell-based models are critical for drug discovery. Determining the natural cytotoxic effects resulting from test compounds is an essential research activity. A CellTox Green Cytotoxicity Assay to monitor cytotoxicity in real time of continues cell culture during 40 hours of the compound treatment was used to screen Tox21 10K library compounds in HepG2 cells. CellTox Green Cytotoxicity Assay is a nonlytic, homogeneous, biofluorescent method to measure cytotoxicity in cell culture after experimental manipulation. The assay system uses a proprietary asymmetric cyanine dye that is excluded from viable cells but preferentially stains the dead cell's DNA. […] Viable cells produce no appreciable increases in fluorescence. Therefore, the fluorescence signal produced by the binding interaction with dead cell DNA is proportional to cytotoxicity.
# The mixture of HepG2 cell suspension and reagents were dispensed at 600cells/6 ul/well in 1536-well tissue culture treated black solid bottom plates using a Multidrop dispenser. After the assay plates were incubated at a 37 C/5% CO2 incubator for 5 hours, 23 nL of compounds dissolved in DMSO, positive and negative controls was transferred to the assay plate by a pintool work station. The plates were incubated at 37 C for 40 hours. The fluorescence intensity were measured at 0h, 8h, 16h, 24h, 32h and 40h time points using ViewLux plate reader during compound treatment.
# On the % scale 0 is the no-effect control and ±100 the full control effect; potency means the concentration at half of the fitted maximal effect.
Compound,cytotoxicity increase,Potency
Cc1cc(SC2=C(O)C[C@@](CCc3ccc(N)cc3)(C(C)C)OC2=O)c(C(C)(C)C)cc1CO,-12.4% (inactive),–
COC(=O)/C=C/C(C)=C\C=C\C(C)=C\C=C\C=C(C)\C=C\C=C(C)\C=C\C(=O)O,0.636% (inactive),–
O=C(OCCCCCOC(=O)c1ccccc1)c1ccccc1,-14.4% (inactive),–
CC(=O)Nc1cccc(N)c1,-9.41% (inactive),–
O=C1c2ccccc2C(=O)C1c1ccc2ccccc2n1,-12.7% [at 35.3 µM] (inactive),–
NC(=O)c1ccccc1,-5.04% (inactive),–
COC(=O)Cc1cccc2ccccc12,6.15% (inactive),–
O=c1[nH]nc(-c2ccc([N+](=O)[O-])o2)o1,-13% (inactive),–
CCC(CC)C(=O)O,1.97% (inactive),–
C[C@H]1C[C@H]2[C@@H]3CCC4=CC(=O)C=C[C@]4(C)[C@@]3(F)[C@@H](O)C[C@]2(C)[C@@]1(O)C(=O)COP(=O)(O)O,-17.6% (inactive),–
CC(C(=O)O)c1ccc2c(c1)Cc1cccnc1O2 (stereo not given),-16.8% [at 35.3 µM] (inactive),–
O=C(OC1C[C@H]2CC[C@@H](C1)[N+]21CCCC1)C(O)(c1ccccc1)c1ccccc1 (stereo not given in full),1.06% [at 35.3 µM] (inactive),–
C=C[Si](OCC)(OCC)OCC,-14.6% (inactive),–
CCCCCC1CCC(=O)O1 (stereo not given),1.6% (inactive),–
O=C(Nc1ccc2c(c1)Cc1ccccc1-2)C(F)(F)F,-6.03% (inactive),–
CCN(CC)CC(=O)OCC(=O)[C@@]1(O)CC[C@H]2[C@@H]3CCC4=CC(=O)CC[C@]4(C)[C@H]3[C@@H](O)C[C@@]21C,-0.145% [at 35.3 µM] (inactive),–
CC(C)(O)C(=O)O,3.05% (inactive),–
CC1(C)[C@@H]2CC[C@]3(C2)[C@@H]1C(=O)CCC3(C)C,-10.4% (inactive),–
N#C[C@@H]1CC(F)(F)CN1C(=O)CNC1CC2CCC(C1)N2c1ncccn1 (stereo not given in full),1.11% (inactive),–
CC(CC(C#N)(c1ccccc1)C(C)C)N(C)C (stereo not given),-1.69% [at 35.3 µM] (inactive),–

Compound,cytotoxicity increase,Potency
CC1(C)CC(O)CC(C)(C)N1[O],-10.8% (inactive),–
S=c1[nH][nH]c(=S)s1,-14.8% (inactive),–
CCOCCn1c(N2CCCN(C)CC2)nc2ccccc21,-0.161% [at 35.3 µM] (inactive),–
CCc1c(C)[nH]c2c1C(=O)C(CN1CCOCC1)CC2 (stereo not given),-8.8% [at 35.3 µM] (inactive),–
CC/C=C/CCO,14.3% (inactive),–
Cc1nc2sccn2c(=O)c1CCN1CCC(=C(c2ccc(F)cc2)c2ccc(F)cc2)CC1,8.5% [at 35.3 µM] (inactive),–
CC1(C)C(=O)NC(=O)N1CO,-0.733% (inactive),–
CC(Cc1ccccc1)(NC(=O)CN)c1ccccc1 (stereo not given),23.9% [at 35.3 µM] (inactive),–
CCC(C(=O)O)c1ccc(N2Cc3ccccc3C2=O)cc1 (stereo not given),-2.89% [at 35.3 µM] (inactive),–
O=[N+]([O-])c1ccccc1CCO,-0.17% (inactive),–
CCCCCCCCCCCCSC#N,-0.992% (inactive),–
CC(C)CC(C)(C)C,-4.16% (inactive),–
CC(C)C[C@H](NC(=O)[C@H](Cc1ccccc1)NC(=O)c1cnccn1)B(O)O,–,0.0151 µM (active)
CC(C)(C)N,-0.217% (inactive),–
C/C=C1\[C@H]2C=C(C)C[C@]1(N)c1ccc(=O)[nH]c1C2,-9.83% [at 35.3 µM] (inactive),–
NC(=O)c1cc[n+](CC2=C(C(=O)[O-])N3C(=O)[C@@H](NC(=O)Cc4cccs4)[C@H]3SC2)cc1,0.639% [at 35.3 µM] (inactive),–
COc1ccc(/C=C/S(=O)(=O)NC(=O)c2ccc(C)cc2Cl)cc1,10.5% (inactive),–
CCOc1ccc2c(c1)C(C)CC(C)(C)N2 (stereo not given),–,43.6 µM (active)
Cc1cc(C)c(C)c(O)c1,8.04% (inactive),–
CCC(=O)O[C@]1(C(=O)COC)[C@@H](C)C[C@H]2[C@@H]3CCC4=CC(=O)C=C[C@]4(C)C3(F)[C@@H](O)C[C@@]21C (stereo not given in full),-10.9% [at 35.3 µM] (inactive),–
